Bioassay records deposited in PubChem BioAssay by National Center for Advancing Translational Sciences (NCATS).
Hits are enriched below; roughly 2.4% of the tested compounds scored in any of these assays.
Anthrax LT inh = anthrax lethal toxin internalization inhibition | Potency, µM (series often up to 40 µM), for inactives: at the top dose activity change, negative = inhibition, usual class: inhibitors | AID 912 | Cells, anthrax lethal toxin internalization, FRET ratio (460/530) | 70,000 tested, 0.67% active; note: % is set by controls: 0 for no effect and ±100 for the full control effect; nearly all actives have a fitted effect of over 50% in size
SmPrx2 inh = blocks S. mansoni peroxiredoxin 2 enzymatic activity; Potency, µM; S. mansoni Prx2 activity coupled to TGR/GSH (TGR is thioredoxin glutathione reductase), NADPH fluorescence loss, qHTS; 65,000 tested, 0.07% active; AID 448
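Enzyme mix: 100 uM NADPH, 25 nM TGR, 700 uM GSH, 50 nM Prx2 in 100 mM phosphate pH 7.4, 10 mM EDTA, 0.01% Tween-20. 15 min RT with compound; NADPH/GSH added, H2O2 starts reaction; NADPH fluorescence read 8 min.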
AmpC nodet inh = AmpC beta-lactamase inhibition, detergent-free assay. P00811. AmpC nitrocefin hydrolysis, absorbance 480 nm, no detergent. Potency, µM (top dose mostly 28.7 µM), inactives show top-dose activity change, negative = inhibition. 71,000 tested, 1.8% active. AID 585; note: % of control where 0% means no effect
Target sequence (P00811 whole entry, looked up): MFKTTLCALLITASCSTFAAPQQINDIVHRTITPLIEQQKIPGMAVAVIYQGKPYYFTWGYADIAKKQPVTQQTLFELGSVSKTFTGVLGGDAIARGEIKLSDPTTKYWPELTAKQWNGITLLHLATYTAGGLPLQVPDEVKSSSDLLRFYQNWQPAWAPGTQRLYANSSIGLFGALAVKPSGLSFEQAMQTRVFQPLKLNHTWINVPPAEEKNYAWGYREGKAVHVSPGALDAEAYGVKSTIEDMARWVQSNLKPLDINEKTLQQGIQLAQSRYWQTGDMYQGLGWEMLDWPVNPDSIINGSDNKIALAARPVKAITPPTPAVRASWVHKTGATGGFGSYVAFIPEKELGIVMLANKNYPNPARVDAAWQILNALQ
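AmpC, 20 mM phosphate pH 7.0; 15 min cpd preinc, RT; start with nitrocefin (800 uM stock); A480 kinetic read, 20 s intervals, 4 min. No-enzyme wells = negative control.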
AmpC inh det = blocks E. coli AmpC beta-lactamase in presence of detergent. Potency, µM (doses to about 28.7 µM), for inactives: top-dose activity change, negative = inhibition. AID 584. 71,000 tested, 0.09% active. purified AmpC, nitrocefin hydrolysis with detergent; active = well fitted curve in the direction sought with a large enough effect; inconclusive = small, poorly fitted or top-dose-only effect; note: % is set by controls: 0 for no effect and ±100 for the full control effect
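E. coli AmpC (5.3 nM) in 20 mM phosphate pH 7.0 with 0.01% Triton X-100, preincubated 15 min RT with compound; nitrocefin (2 uL of 800 uM stock) hydrolysis followed by 480 nm absorbance every 20 s over 4 min.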
* marks the source's active call; other numbers are inactive results; u = inconclusive; x = no result given; [ ] = another dose, or the depositor's remark. Unless noted, calls come from the whole dose curve. Potency is the fitted concentration of half-maximal effect.

SMILES | Anthrax LT inh | SmPrx2 inh | AmpC nodet inh | AmpC inh det
Cc1ccsc1C=Nc1ccc(O)cc1 | u | >57 | 10µM* | 6.9%
Cc1ccc(Cn2c(SCC(=O)Nc3cc(C)on3)nc3ccccc3c2=O)cc1 | 11.3% | >57 | 12.6µM*[single pt active] | -1.1%
Oc1c(Cl)c(Cl)cc(Cl)c1Cl | -5.0% | x | -18.3% | 7.4%
O=C(CCOc1ccccc1)OCC(=O)c1cc2ccccc2o1 | -5.0% | >57 | 0.631µM* | -2.7%
N[C@H]1[C@@H](C(=O)O)[C@H]2C=C[C@H]1C2 | -7.6%[8 µM] | >57 | -2.3%[5.75 µM] | -6.6%[5.75 µM]
Cc1[nH]nc2nc(SCC(=O)NCC3CCCO3)n(-c3ccc(Br)cc3)c(=N)c12 (configuration not stated) | -17.8% | >57 | 135.2% | -2.0%
CC1=C(C(=O)NC(C)C)C2(CCC(C)CC2)OC1=O (configuration not stated) | -5.7% | >57 | 3.98µM*[single pt active] | 19.3%
CCCN1C(=O)c2ccc(C(=O)NCc3ccco3)cc2C1=O | -6.0% | >57 | 6.4% | -0.7%
COC(=O)[C@@]1(Cc2ccc(F)cc2)[C@H]2c3cc(C(=O)N4CCCC4)n(Cc4ccccn4)c3C[C@H]2CN1C(=O)c1ccccc1 | u | >57 | 159.9% | 0.1%
COc1ccccc1OCC(=O)N(Cc1nc(-c2ccc(Cl)cc2)no1)C(C)C | u | >57 | 160.0% | 7.4%
O=C(c1ccc(-c2ccccc2)cc1)N1CCN(c2nc3ccccc3o2)CC1 | -9.2% | >57 | 3.98µM*[single pt active] | 7.8%
O=c1cc(-c2ccc(Cl)c(Cl)c2)[nH][nH]1 | -12.2% | >57 | 12.6µM*[single pt active] | 0.9%
c1ccc2sc(SCN(C3CCCCC3)C3CCCCC3)nc2c1 | u | >57 | -11.8%[5.75 µM] | -2.6%[5.75 µM]
OCC1OC(c2ccc3c(c2)OCO3)C=CC1Oc1cc(Cl)cc(Cl)c1 (configuration not stated) | -25.4%[8 µM] | x | x | x
Cc1c(C)n(C)c2ccc(C(=O)NCc3cccs3)cc12 | u | >57 | 3.98µM*[single pt active] | 15.4%
Cc1nc2ccc(S(=O)(=O)NC(C(=O)Nc3nccs3)C(C)C)cc2s1 (configuration not stated) | -10.9% | >57 | 3.98µM*[single pt active] | 9.3%
Cc1cc(NC(=O)CSc2nc3ccccc3c(=O)n2Cc2ccccc2)no1 | -8.6% | >57 | -19.9% | -2.4%
CC(C)N(Cc1nc(-c2ccccc2)no1)C(=O)Cc1ccccc1 | -21.4% | >57 | 3.98µM*[single pt active] | 11.3%
COCCN(CCOC)c1nc(C)nc2c1nc(-c1ccccc1)n2CCN1CCOCC1 | 3.6% | x | 145.0% | 0.9%
CN1CCC[C@H](C(=O)OCC(=O)[C@]2(O)CC[C@@H]3[C@H]4CCC5=CC(=O)CC[C@@]5(C)[C@H]4[C@@H](O)C[C@]32C)C1 | 9.8%[8 µM] | >57 | 34.0%[5.75 µM] | -3.3%[5.75 µM]
Cc1cc(Br)ccc1OCC(=O)N(Cc1nc(-c2ccccc2)no1)C(C)C | u | >57 | 21.0% | 3.1%
O=C(c1ccc(-c2nnc(-c3ccccc3)o2)cc1)N1CCCCCC1 | 4.6% | >57 | 77.8% | -1.0%
CC(N)=O | x | >57 | 11.9% | -1.7%
Cc1oc(-c2cccc(Cl)c2)nc1CN1CCC(C(=O)NCc2ccco2)CC1 | u | >57 | 77.4% | -2.4%
Cc1ccccc1-c1nc(CN2CCC(C(=O)NCCCN3CC(C)CC(C)C3)CC2)c(C)o1 (configuration not stated) | 2.51µM* | >57 | 34.0% | -3.3%
SMILES | Anthrax LT inh | SmPrx2 inh | AmpC nodet inh | AmpC inh det
CCCN1C(=O)c2cc(C(=O)NCCc3cccc(C)c3)ccc2C1O (configuration not stated) | u | >57 | 3.98µM*[single pt active] | 17.0%
N#Cc1sc2nc(-c3ccccc3)cc(-c3ccco3)c2c1N | u | >57 | 6.31µM* | -0.6%
CC(=O)n1cc(-c2ccncc2)c2ccccc21 | 15.1% | >57 | 3.16µM*[single pt active] | 9.7%
CCCn1c(-c2ccc(F)cc2)nc2c(NCCCN3CCOCC3)nc(C)nc21 | 0.3% | x | 87.3% | 9.8%
Cc1n[nH]c(C)c1S(=O)(=O)N1CCCC(C(=O)NCc2cccs2)C1 (configuration not stated) | -3.3% | >57 | 13.8% | -0.7%
COc1cccc(NC(=O)CSc2nc(N)cc(N)n2)c1 | 12.5% | >57 | -2.8% | -7.2%
O=C(O)[C@@H](O)[C@@H](O)[C@@H]1[O][Sb][O][C@@H]1CO | -3.5%[8 µM] | 0.855* | 5.8%[5.75 µM] | -4.7%[5.75 µM]
CC(C)CCC[C@@H](C)[C@@H]1CC[C@@H]2[C@H]3CC[C@H]4C[C@@H](N)CC[C@@]4(C)[C@@H]3CC[C@]21C | -15.0%[8 µM] | >57 | -0.6%[5.75 µM] | -2.5%[5.75 µM]
CCOC(=O)c1c(NC(=O)c2ccc(Br)o2)sc(C)c1CC | 5.01µM* | x | 8.5% | 6.1%
Brc1ccccc1Cn1c(-c2cncs2)nc2ccccc21 | 10µM* | >57 | 58.4% | 11.9%
O=c1cc(-c2ccccc2)oc2c1ccc1ccccc12 | 25.1µM* | >57 | 58.6% | -1.1%
O=C(O)[C@@H]1CS[C@@]2(CCCN(Cc3ccccc3)C2)N1 | -12.1%[8 µM] | >57 | 0.4%[5.75 µM] | -0.9%[5.75 µM]
CC1CCCCN1CCn1cnc2c([nH]c3ccccc32)c1=O (configuration not stated) | 1.0% | >57 | 3.98µM*[single pt active] | 12.6%
COc1ccc(CCNC(=O)CSc2ncnc3c2oc2ccccc23)cc1OC | -15.4% | >57 | 57.9% | 11.5%
